The subject of experiment [1] is Tov-21-G. The experiment is described as follows: Primary qHTS to identify gynecologic anti-cancer compounds using libraries of approved drugs and bioactive compounds (AID 1345084). Also: nearly all actives have a fitted effect of over 55% in size. Also: potency is read from the fitted curve at half-maximal effect. The following applies: Gynecologic cancer cell panel viability, ATPlite luminescence, 48 h; series mostly up to 57.5 µM. An outline of the steps:
(§1)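 In this quantitative HTS, cell killing is estimated from loss of ATP-dependent luciferase light. Cells see five compound concentrations over a 48 h exposure.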
On the technique in general: Quantitative high-throughput screening tests each substance at several concentrations.

Experiment [2] relates to Tov112D. Described as above. To be noted: Gynecologic cancer cell panel viability, ATPlite luminescence, 48 h; series mostly up to 57.5 µM. An outline of the steps:
as §1
For orientation: ATP-based viability assays read luminescence as a measure of living cells.

Experiment [3] can be described thus: Drug repurposing screens with cells derived from glioblastoma tumor samples (AID 1345199). Also: nearly all actives have a fitted effect of over 40% in size. Also: potency is read from the fitted curve at half-maximal effect. As to activity, negative = cell killing: % is scaled to controls: 0 for no effect and ±100 for the full control effect. To be noted: GBM patient neurospheres viability, ATP luminescence, 48 h. An outline of the steps: (§2)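 Primary testing used CD133+ neurospheres from four GBM patients, seven concentrations, 48 h exposure and ATP-based viability; confirmation added three slower-growing patient lines.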

For experiment [4], the system named is astro. The description is as above. To be noted: viability, ATP luminescence, 48 h; series mostly up to 45.9 µM. In short, it runs like this:
as §2

The target of experiment [5] is Nuclear receptor subfamily 1 group I member 2 (Rattus norvegicus) (UniProt Q9R1A7). The experiment is described as follows: qHTS assay for small molecule activators of the rat pregnane X receptor (rPXR) signaling pathway (AID 651751; call rule not given here; also: 0% is about no effect). To be noted: rPXR reporter cells, luciferase (One-Glo), 24 h.
Experiment [6] in a line: qHTS assay for small molecule activators of the human pregnane X receptor (PXR) signaling pathway (AID 720659; call rule not given here; also: 0% is about no effect).
The mark [7] stands for this setting: at 45.9 µM (top of the series), tumour line B.
[8] abbreviates: at 45.9 µM (top of the series), tumour line D.
Where [9] appears, read: at 46 µM (top of the series), tumour line A.
Setting [10] is: at 46.1 µM (top of the series), tumour line C.
Setting [11] is: at 20 µM (top of the series), tumour line C.
[12] abbreviates: at 21.2 µM (top of the series), tumour line B.
[13] abbreviates: at 21.3 µM (top of the series), tumour line A.
[14] abbreviates: at 21.2 µM (top of the series), tumour line D.

This is an account of results in PubChem BioAssay (NCATS).

Each structure is given as a SMILES string. Values joined by “and” are separate entries in the source; they are usually repeats but may differ in a detail not shown here. Equal values may be shown once. Values without a mark were called inactive. Inconclusive results are not listed. Some structures have more than one record in an assay (separate samples or runs), and their calls can disagree. Active and inactive are the calls of the source. Unless noted, calls follow the shape of the dose curve; as a rule, active = well fitted curve in the direction sought with a large enough effect; inconclusive = small, poorly fitted or top-dose-only effect, or another doubt; inactive = no such curve, though single readings can be large; an effect the other way counts as inactive or inconclusive.

Nuclear receptor subfamily 1 group I member 2 (Rattus norvegicus), sequence (Q9R1A7 whole entry, looked up): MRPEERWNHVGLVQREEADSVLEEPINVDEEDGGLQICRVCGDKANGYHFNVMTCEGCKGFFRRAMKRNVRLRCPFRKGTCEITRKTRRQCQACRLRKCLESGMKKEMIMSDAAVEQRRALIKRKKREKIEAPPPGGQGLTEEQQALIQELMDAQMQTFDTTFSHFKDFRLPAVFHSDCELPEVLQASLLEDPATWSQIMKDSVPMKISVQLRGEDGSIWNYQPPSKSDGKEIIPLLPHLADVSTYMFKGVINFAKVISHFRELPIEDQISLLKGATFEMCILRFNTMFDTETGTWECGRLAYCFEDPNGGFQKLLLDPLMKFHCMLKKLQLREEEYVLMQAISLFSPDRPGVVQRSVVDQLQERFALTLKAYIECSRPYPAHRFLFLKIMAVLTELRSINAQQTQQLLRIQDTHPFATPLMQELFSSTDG

Consider `CCn1cc(C(=O)O)c(=O)c2cc(F)c(N3CCNC(C)C3)c(F)c21` (centres undefined), for which the Potency result in experiment [1], in experiment [2] and in experiment [4] was “inactive” throughout. In addition, the activity, negative = cell killing in experiment [3] (setting [7]) was -18.8% and -6.47%; in experiment [3] (setting [8]), -1.92% and -11.9%; in experiment [3] (setting [9]), -14% and -29.8%; in experiment [3] (setting [10]) it was -19.8% and -7.41%.
Consider `Cc1ccccc1C(OCCN(C)C)c1ccccc1` (centres undefined), for which the Potency entry in experiment [1], in experiment [2] and in experiment [4] was “inactive” each time. For the same molecule, the activity, negative = cell killing in experiment [3] (setting [8]) was -29.5%; in experiment [3] (setting [10]) it was 0.923% and -8.9%. Moreover, the max response in experiment [5] is 4.25%.
On to `CC(C)(C)NCC(O)c1ccc(O)c(CO)c1` (centres undefined), for which the Potency result in experiment [1], in experiment [2] and in experiment [4] was “inactive” each time. The activity, negative = cell killing in experiment [3] (setting [7]) is -3.69%; in experiment [3] (setting [8]), -16.6%; in experiment [3] (setting [9]) it was -18.1%; in experiment [3] (setting [10]) it was -6.46%.
With `Nc1nc2c(ncn2COCCO)c(=O)[nH]1`, the Potency result in experiment [1], in experiment [2] and in experiment [4] was “inactive” in each case. The activity, negative = cell killing was -13.6% in experiment [3] (setting [11]), -4.96% in experiment [3] (setting [12]) and -33.2% in experiment [3] (setting [13]).
As for `Cc1oncc1C(=O)Nc1ccc(C(F)(F)F)cc1`, the Potency was 25.1 µM (active) in experiment [1], 20 µM (active) in experiment [2] and 10 µM (active) in experiment [4].
With `C1COC(NC(C2CC2)C2CC2)=N1`, the Potency result in experiment [1], in experiment [2] and in experiment [4] was “inactive” in each case.
Take `CC(C[N+](C)(C)C)OC(N)=O` (centres undefined): the Potency result in experiment [1], in experiment [2] and in experiment [4] was “inactive” in each case. Also, the activity, negative = cell killing in experiment [3] (setting [7]) is -0.814%; in experiment [3] (setting [8]) it was 5.66%; in experiment [3] (setting [9]) it was -20.4%; in experiment [3] (setting [10]), 5.23%.
For the molecule `Nc1ccc(S(=O)(=O)Nc2ccnn2-c2ccccc2)cc1`, the Potency entry in experiment [1], in experiment [2] and in experiment [4] was “inactive” throughout. The activity, negative = cell killing in experiment [3] (setting [11]) is -5.82%; in experiment [3] (setting [12]), -5.49%; in experiment [3] (setting [14]), -1.62%; in experiment [3] (setting [13]) it was -21.3%.
Turning to `CCC(C)(C)C(=O)O[C@H]1C[C@@H](C)C=C2C=C[C@H](C)[C@H](CC[C@@H]3C[C@@H](O)CC(=O)O3)[C@H]21`, the Potency entry in experiment [1] and in experiment [2] was “inactive” each time. For the same molecule, the activity, negative = cell killing is -22.9% in experiment [3] (setting [11]) and -19.9% in experiment [3] (setting [12]). The Potency was 0.891 µM (active) in experiment [3] (tumour line A) and 3.55 µM (active) in experiment [4].
Consider `Oc1ccc(C2CNCCc3c2cc(O)c(O)c3Cl)cc1` (centres undefined), for which the Potency entry in experiment [1], in experiment [2] and in experiment [4] was “inactive” throughout. For the same molecule, the activity, negative = cell killing in experiment [3] (setting [10]) was 2.51%.
On to `CCN(CC)CCCC(C)Nc1ccnc2cc(Cl)ccc12` (centres undefined), for which the Potency entry in experiment [1], in experiment [2] and in experiment [4] was “inactive” throughout. Further, in experiment [3] (setting [10]), the activity, negative = cell killing was 3.03%. Also, the Potency in experiment [3] (tumour line A) was 15.8 µM (active).
On to `Cc1[nH]c(=O)c(C#N)cc1-c1ccc2nccn2c1`, for which the Potency result in experiment [1], in experiment [2] and in experiment [4] was “inactive” in each case. Further, the activity, negative = cell killing is -4% in experiment [3] (setting [7]), 0.316% in experiment [3] (setting [8]), -27% in experiment [3] (setting [9]) and -6.47% in experiment [3] (setting [10]).
With `CC(c1cc2ccccc2s1)N(O)C(N)=O` (centres undefined), the Potency result in experiment [1], in experiment [2] and in experiment [4] was “inactive” throughout. In addition, the activity, negative = cell killing in experiment [3] (setting [7]) was -3.78%; in experiment [3] (setting [8]), -20.5%; in experiment [3] (setting [9]) it was -18.2%; in experiment [3] (setting [10]), -18.9%.
As for `CNC[C@H](O)c1cccc(O)c1`, the Potency result in experiment [1], in experiment [2] and in experiment [4] was “inactive” each time. Also, the activity, negative = cell killing in experiment [3] (setting [7]) is -2.77%; in experiment [3] (setting [8]) it was 6.94%; in experiment [3] (setting [10]), -5.24%. The max response in experiment [5] was 1.25%. The molecule was classed as inactive in experiment [6].
`N=c1nc(N2CCCCC2)cc(N)n1O`: the Potency entry in experiment [1], in experiment [2] and in experiment [4] was “inactive” each time. For the same molecule, the activity, negative = cell killing was -6.91% in experiment [3] (setting [7]), -11% in experiment [3] (setting [8]) and -16.6% in experiment [3] (setting [9]).
In the case of `CCCc1nc2c(C)cc(-c3nc4ccccc4n3C)cc2n1Cc1ccc(-c2ccccc2C(=O)O)cc1`, the Potency entry in experiment [1], in experiment [2] and in experiment [4] was “inactive” each time. For the same molecule, the activity, negative = cell killing in experiment [3] (setting [7]) is -13.6%; in experiment [3] (setting [8]), -10.2%; in experiment [3] (setting [9]) it was -16.9%; in experiment [3] (setting [10]), -10.7%.
As to `CN1CCN(CCCN2c3ccccc3Sc3ccc(C(F)(F)F)cc32)CC1`, in experiment [1], the Potency entry was “inactive”. In addition, the activity, negative = cell killing in experiment [3] (setting [10]) is -24.2%. Further, the Potency in experiment [3] (tumour line A) is 2.51 µM (active); in experiment [3] (tumour line B) it was 15.8 µM (active); in experiment [3] (tumour line D), 6.31 µM (active); in experiment [4], 25.1 µM (active).
Regarding `O=c1[nH]cnc2[nH]ncc12`, the Potency entry in experiment [1], in experiment [2] and in experiment [4] was “inactive” throughout. Also, in experiment [5], the max response is 2.04%. Further, the molecule was called inactive in experiment [6].
In the case of `Cc1ccc(N(CC2=NCCN2)c2cccc(O)c2)cc1`, the Potency entry in experiment [1] and in experiment [4] was “inactive” in each case. Further, the activity, negative = cell killing in experiment [3] (setting [7]) was -13.6%; in experiment [3] (setting [10]), -7.27%. Besides, in experiment [3] (tumour line A), the Potency is 14.1 µM (active).
In the case of `CCCS(=O)(=O)Nc1ccc(F)c(C(=O)c2c[nH]c3ncc(Cl)cc23)c1F`, the Potency entry in experiment [2] is “inactive”.
For the molecule `O=C1CCC(N2C(=O)c3ccccc3C2=O)C(=O)N1` (centres undefined), the Potency entry in experiment [1], in experiment [2] and in experiment [4] was “inactive” throughout. Also, in experiment [5], the max response is 1.73%. The molecule was called inactive in experiment [6].
As to `Cn1cnc2c(F)c(Nc3ccc(Br)cc3Cl)c(C(=O)NOCCO)cc21`, the Potency entry in experiment [2] is “inactive”.
`N#Cc1ccc(C(c2ccc(C#N)cc2)n2cncn2)cc1`: the figures for the activity, negative = cell killing in experiment [3] (setting [11]), in experiment [3] (setting [12]) and in experiment [3] (setting [14]) were -3.52%, -10% and -7.94%, respectively. Also, the Potency entry in experiment [4] was “inactive”.
`Cc1c(C)c2c(c(C)c1O)CCC(C)(COc1ccc(CC3SC(=O)NC3=O)cc1)O2` (centres undefined): the Potency result in experiment [1] and in experiment [2] was “inactive” in each case. Besides, the Potency in experiment [4] is 10 µM (active). The max response in experiment [5] was -12.9%.
Turning to `Cc1cn[nH]c1`, the Potency entry in experiment [1], in experiment [2] and in experiment [4] was “inactive” throughout.
On to `NC(N)=NC(=O)c1nc(Cl)c(N)nc1N`, for which the Potency entry in experiment [1], in experiment [2] and in experiment [4] was “inactive” in each case. Moreover, the call in experiment [6] was inactive.
